The values below come from PubChem BioAssay (NCI).

Test systems include T-47D breast; BT-549 breast; MDA-MB-435 melanoma; SW-620 colon; MCF7 breast; HCT-116 colon; HCC-2998 colon; KM12 colon.
Common to all, as to assay: NCI-60 one-dose screen, 48 h (100 = growth as untreated, 0 = no growth, -100 = all killed)
Details in all cases: 10 µM unless noted

The panel holds about 83,000 compounds, 20% with a hit somewhere; the sample as a whole holds those more often.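 Testing used 96-well plates and a 48-hour single-concentration exposure. Example: -40 means 40% of the starting cells died.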 A number with no mark means an inactive call. Activity calls are given as the source filed them. How the source made its calls: active means growth percent below 10; inactive means the rest.

On to `N#Cc1cccc(-c2c(-c3ccc4ccccc4c3)oc3ccccc3c2=O)c1`, for which the growth with T-47D breast is 45.1%; with BT-549 breast, 34.1%; in the test on MDA-MB-435 melanoma it was -26.8% (active); with SW-620 colon, 14.6%; with MCF7 breast, 20.3%; with HCT-116 colon, 12.4%. The growth was 68.8% in the test with HCC-2998 colon and 25.9% in the test on KM12 colon.

Turning to `S=C(Nc1ccc(-c2nc(N3CCOCC3)c3cccn3n2)cc1)Nc1cccnc1`, the growth with T-47D breast is -4.82% (active); with BT-549 breast, 32.8%; in the test with MDA-MB-435 melanoma, 31.8%; in the test on SW-620 colon, 46.7%; in the test on MCF7 breast, 20.4%; in the test on HCT-116 colon, 17.3%. The growth with HCC-2998 colon is 32.9%; in the test with KM12 colon, 28.1%.

Take `O=C(c1ccc(-c2nc(CSc3nc4ccccc4s3)no2)cc1)N1CCSCC1`: the growth with T-47D breast is 11.1%; in the test with BT-549 breast, 67.7%; in the test with MDA-MB-435 melanoma, 70.6%; with SW-620 colon, 82.4%; in the test on MCF7 breast, 72.5%; in the test on HCT-116 colon, 49.8%. Also, the growth in the test with HCC-2998 colon is 94.9%; with KM12 colon, 57.7%.

Take `CCCCC(=O)c1ccco1`: the growth in the test with T-47D breast is 79.4%; with BT-549 breast, 102%; with MDA-MB-435 melanoma it was 98.8%; in the test on SW-620 colon, 97%; in the test on MCF7 breast, 90.9%; in the test with HCT-116 colon, 91.6%. Also, the figures for the growth in the test on HCC-2998 colon and in the test on KM12 colon were 94.3% and 106%, respectively.

Take `O=C(O)CNC1=C(Cl)C(=O)c2ccccc2C1=O`: the growth in the test with T-47D breast is 78.1%; in the test with BT-549 breast it was 87.5%; in the test with MDA-MB-435 melanoma it was 102%; in the test with SW-620 colon, 102%; in the test on MCF7 breast it was 81.8%; in the test on HCT-116 colon, 100%. For the same compound, the results for the growth with HCC-2998 colon and in the test on KM12 colon were 114% and 104%, respectively.

Turning to `CCN(CC)CCNC(=O)c1cn2ncnc(Oc3ccc(NC(=O)Nc4ccc(Cl)c(C(F)(F)F)c4)c(F)c3)c2c1C`, the growth in the test with T-47D breast was 64.5%; in the test with BT-549 breast, 30.3%; in the test with MDA-MB-435 melanoma, -78.8% (active); in the test with SW-620 colon it was -62.1% (active); in the test with MCF7 breast, -65% (active); with HCT-116 colon it was -79.3% (active). For the same compound, the growth with HCC-2998 colon was -88.9% (active); in the test on KM12 colon it was -30.5% (active).

With `C=CCn1c(SCC(=O)NCc2cc(C)c(O)c(C)c2)nc2ccc(Cl)cc2c1=O`, the growth in the test on T-47D breast was 103%; in the test with BT-549 breast, 113%; with MDA-MB-435 melanoma, 107%; in the test with SW-620 colon, 102%; in the test on MCF7 breast, 91.3%; in the test on HCT-116 colon, 102%. Moreover, the results for the growth in the test on HCC-2998 colon and with KM12 colon were 110% and 104%, respectively.

For `O=C(Nc1nc2ccc(F)cc2s1)c1cccnc1Nc1ccc(Cl)cc1`, the growth with T-47D breast is -0.413% (active); with BT-549 breast, 31.8%; with MDA-MB-435 melanoma it was 29.2%; in the test with SW-620 colon, 49.8%; with MCF7 breast, 17.7%; with HCT-116 colon, 14.2%. Also, the growth in the test with HCC-2998 colon was 31.1%; with KM12 colon, 31.3%.

Consider `O=C(Nc1cccnc1Nc1ccc(F)cc1)c1cn(Cc2cccc(Oc3ccccc3)c2)nn1`, for which the growth in the test with T-47D breast was 65.4%; with BT-549 breast, 69.8%; with MDA-MB-435 melanoma it was -32.4% (active); with SW-620 colon, 56.5%; in the test on MCF7 breast, 40.1%; with HCT-116 colon, 68.8%. The values for the growth with HCC-2998 colon and in the test on KM12 colon were 84.8% and 55.9%, respectively.

For the compound `O=C1/C(=C/c2ccc(F)cc2)COc2ccc(O)c(O)c21`, the growth in the test with T-47D breast was 4.43% (active); with BT-549 breast, 3.57% (active); with MDA-MB-435 melanoma, 1.65% (active); with SW-620 colon, -44.8% (active); with MCF7 breast, 17.7%; in the test with HCT-116 colon, -3.28% (active). For the same compound, the results for the growth in the test on HCC-2998 colon and in the test on KM12 colon were 19.9% and 1.7% (active), respectively.

On to `COc1ccc2cc(C(=O)c3coc4ccc(O)cc34)ccc2c1`, for which the growth with T-47D breast is 84.2%; in the test with BT-549 breast, 94.2%; with MDA-MB-435 melanoma, 104%; in the test on SW-620 colon, 116%; in the test on MCF7 breast it was 37.5%; with HCT-116 colon, 94%. Further, the growth was 103% in the test with HCC-2998 colon and 90.3% in the test with KM12 colon.

With `OCc1cccc(-c2ccc3ncc(-c4nc(NC5CC5)ncc4F)n3c2)c1`, the growth was -2.9% (active) with T-47D breast; -7.54% (active) in the test with BT-549 breast; -31.7% (active) with MDA-MB-435 melanoma; 0.326% (active) with SW-620 colon; -19.3% (active) in the test with MCF7 breast; 1.41% (active) in the test on HCT-116 colon. Further, the growth was -0.971% (active) with HCC-2998 colon and -18.8% (active) in the test with KM12 colon.

`N#Cc1c(-c2ccc(Cl)cc2)nc(SCC(=O)NC2=NN=C(c3ccccc3)CS2)[nH]c1=O`: the growth was 41.4% with T-47D breast; 91.3% with BT-549 breast; 29.5% in the test with MDA-MB-435 melanoma; 91.6% with SW-620 colon; 47.8% in the test on MCF7 breast; 80.6% in the test with HCT-116 colon. Further, the growth with HCC-2998 colon is 89.6%; with KM12 colon, 83.8%.

On to `N#CC1=C(c2ccc(Cl)cc2)Nc2c(c(-c3ccc(Cl)cc3)nn2-c2ccccc2)C12C(=O)Nc1ccc(Cl)cc12` (stereo not given), for which the growth was 42.3% with T-47D breast; 31.7% in the test on BT-549 breast; 55.1% with MDA-MB-435 melanoma; 54.8% in the test on SW-620 colon; 33.2% in the test with MCF7 breast; 26.1% in the test on HCT-116 colon. Also, the results for the growth with HCC-2998 colon and in the test on KM12 colon were 69.1% and 27.7%, respectively.

Regarding `COC(=O)CNC(=O)[C@H](Cc1ccccc1)NCc1ccncc1`, the growth with T-47D breast is 89.6%; with BT-549 breast it was 96.4%; in the test with MDA-MB-435 melanoma, 110%; in the test on SW-620 colon, 102%; in the test on MCF7 breast it was 92.9%; in the test with HCT-116 colon it was 100%. Further, the growth with HCC-2998 colon and in the test on KM12 colon was 103% each time.
